Activity calls are given as the source filed them.
Molecular target: Albumin (Bos taurus) (UniProt P02769)
Experiment: compounds binding labelled BSA control protein – biochemical, small-molecule microarray, Alexa647 label, 635/667 nm fluorescence, artefact control for SMM control protein annotation, profiling panel (AID 1118);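 note: score merges 667 nm emission intensity and signal-to-noise per printed compound spot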
Conditions: BSA-A647 binding, fluorescence 635 nm, higher = more signal

Sequence of Albumin (Bos taurus) (P02769 whole entry, looked up): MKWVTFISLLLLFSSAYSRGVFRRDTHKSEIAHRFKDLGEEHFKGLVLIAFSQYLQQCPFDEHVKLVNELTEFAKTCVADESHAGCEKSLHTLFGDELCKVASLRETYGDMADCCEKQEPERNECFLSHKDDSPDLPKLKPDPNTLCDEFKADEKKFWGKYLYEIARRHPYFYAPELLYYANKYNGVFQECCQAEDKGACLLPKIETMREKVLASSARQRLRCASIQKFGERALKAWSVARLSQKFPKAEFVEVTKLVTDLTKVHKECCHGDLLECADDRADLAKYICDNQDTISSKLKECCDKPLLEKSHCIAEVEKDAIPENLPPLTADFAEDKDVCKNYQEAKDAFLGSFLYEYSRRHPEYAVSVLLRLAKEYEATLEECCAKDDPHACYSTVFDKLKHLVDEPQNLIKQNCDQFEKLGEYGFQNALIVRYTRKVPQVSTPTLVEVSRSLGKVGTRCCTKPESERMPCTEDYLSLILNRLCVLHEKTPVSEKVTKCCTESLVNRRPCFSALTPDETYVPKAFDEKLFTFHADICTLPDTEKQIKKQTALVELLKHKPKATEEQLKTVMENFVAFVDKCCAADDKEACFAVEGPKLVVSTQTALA

SMILES	composite z-score
COC(=O)[C@@]1(Cc2ccc(OC)cc2)[C@H]2c3cc(C(=O)N(C)C)n(Cc4ccc(OC)c(OC)c4)c3C[C@H]2CN1C(=O)c1ccccc1	0.857
CN1C(=O)C2C=CC(C(O)C=Cc3ccc([N+](=O)[O-])cc3)N(N3CCCCC3)C2C1=O (centres undefined)	0.933
C=CCOC(=O)[C@H]1[C@@H]2C(=O)O[C@@H](c3ccccc3)[C@@H](c3ccccc3)N2[C@@H](c2ccc(OCCOC(=O)[C@H]3C[C@H]4C(=O)N[C@@H](CCCC[N+](C)(C)C)C(=O)N4[C@H]3c3ccc(O)cc3)cc2)[C@]12C(=O)Nc1ccccc12	-0.317
[N-]=[N+]=Nc1ccccc1[C@@H]1OC(c2ccc(OCCCO)cc2)=N[C@]1(CCS(=O)(=O)c1ccccc1)C(=O)N1CCCCC1	1.03

Tested on: not listed separately
Experiment: probe aXIP binding to arrayed compounds – biochemical, NeuroSMM set, 635/667 nm fluorescence, primary screen (AID 1119);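 note: probe is the protein aXip251-270 applied at 1 µg/mL to compound-printed slides; binding of probe to printed compounds measured as 667 nm fluorescence plus signal to noise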
Conditions: small-molecule microarray, higher = more signal, called active from +8 up or from −8 down

SMILES	composite Z-score
[N-]=[N+]=NCc1ccccc1[C@H]1OC(c2ccc(OCCCO)cc2)=N[C@@]1(Cc1ccccc1)C(=O)NCC(O)CO (some centres undefined)	0.0638 (inactive)
NC(=O)NCC#Cc1ccc2c(c1)[C@]1(C(=O)N2)[C@H](c2ccccc2OCCO)N2[C@H](c3ccccc3)[C@H](c3ccccc3)OC(=O)[C@H]2[C@@H]1C(=O)N1CCCCCCC1	4.09 (inactive)
CC(C)(C)OC(=O)CC[C@@]1(C(N)=O)N=C(c2ccc(OCCCO)cc2)O[C@@H]1c1ccccc1N=[N+]=[N-]	0.005 (inactive)
C=CCC(OC(C)=O)[C@@H]1[C@@H](N(Cc2ccc(-c3cccc(C(F)(F)F)c3)o2)C(=O)Cc2ccc(OC)cc2)c2cc(OCCCO)ccc2N1C(=O)Cc1ccc(OC)cc1 (some centres undefined)	-0.784 (inactive)
CCOC(=O)C1=CC[C@@H](c2cccc(Cl)c2)N(S(=O)(=O)c2ccc(C)cc2)[C@H]1c1ccc(C#N)cc1	0.272 (inactive)
Cc1ccc(F)cc1S(=O)(=O)N[C@@H]1CCN(Cc2ccc(C(F)(F)F)cc2)C1	0.512 (inactive)
C/C=C/[C@H](CCn1cc([C@H](O)c2ccccc2)nn1)[Si](C)(C)c1ccc(OC)cc1	-0.0164 (inactive)
COCC1C2CC[C@H]3C(OCc4ccc(F)cc4C(F)(F)F)OC[C@]4(C)[C@H]3C2=C(CN4C(=O)OC(C)(C)C)[C@H](C)C1COC (some centres undefined)	0.973 (inactive)
C=C(/C(=C/C[C@@H](OC(=O)c1ccncc1)c1ccc(CO)o1)c1cc(C(=O)OC)ccc1OC)C(C)C	0.459 (inactive)
O=C1O[C@@H](c2ccccc2)[C@@H](c2ccccc2)N2[C@@H](c3ccc(O)cc3)[C@]3(C(=O)Nc4ccccc43)[C@@H](C(=O)N3CCCCCCC3)[C@H]12	5.98 (inactive)
COC(=O)[C@@]1(Cc2ccc(F)cc2)[C@H]2c3cc(C(=O)N4CCCC4)n(CCc4ccc(OC)c(Br)c4)c3C[C@H]2CN1C(=O)c1ccccc1	-0.61 (inactive)
Cc1c(NC(=O)/C(C#N)=C/C=C/c2ccccc2)c(=O)n(-c2ccccc2)n1C	0.54 (inactive)
C=C(C(=O)CC[C@@H](OC(=O)c1cccnc1)c1ccc(OCCO)cc1)C(C)C	-0.471 (inactive)
O=c1cccc(-c2cccc3ccccc23)o1	0.276 (inactive)
Cc1ccc(S(=O)(=O)N2CC(C(=O)O)=CCC2c2ccccc2)cc1 (centres undefined)	0.0578 (inactive)
O=S(=O)(NCCCO)c1ccc(Br)cc1	-0.854 (inactive)
C=CCOC(=O)[C@@H]1[C@H]2C(=O)O[C@H](c3ccccc3)[C@H](c3ccccc3)N2[C@H](c2ccc(OCCOC(=O)[C@H]3C[C@H]4C(=O)N[C@@H](Cc5ccccc5)C(=O)N4[C@H]3c3ccc(O)cc3)cc2)[C@@]12C(=O)Nc1ccc(I)cc12	1.43 (inactive)
C=CCNC(=O)[C@H]1[C@@H]2C(=O)O[C@@H](c3ccccc3)[C@@H](c3ccccc3)N2[C@@H](c2ccc(O)cc2)[C@]12C(=O)Nc1ccc(C#Cc3ccc(OC)cc3)cc12	-0.155 (inactive)

SMILES	composite Z-score
C[N+](C)(C)CCCC[C@@H]1NC(=O)[C@H]2C[C@@H](C(=O)O)[C@@H](c3cccc(OCCO)c3)N2C1=O	3.73 (inactive)
Cn1c2c(c3ccccc31)C(=O)C1NC2C=CC1(C)C(=O)OCc1ccccc1 (centres undefined)	-0.0597 (inactive)
CCCCC(=C=CC[C@H](O)c1ccccc1OCCO)C[C@H](O)c1cc(Cl)cc(Cl)c1O	0.45 (inactive)
COc1c(C)cc(-c2cc3c(c(-c4ccccc4)n2)[Si](C(C)C)(C(C)C)O[C@H]3c2ccccc2)cc1C	-0.322 (inactive)
C=CCN1Cc2ccccc2C[C@]2(N=C(c3ccc(OCCCO)cc3)O[C@@H]2c2ccccc2)C1=O	0.862 (inactive)
O=C(N1CCCCC1)[C@]1(CCS(=O)(=O)c2ccccc2)N=C(c2ccc(OCCCO)cc2)O[C@@H]1c1ccccc1	1.77 (inactive)
COc1ccc([Si](C)(C)[C@@H]2[C@@H](CCO)O[C@]3(C(=O)N(Cc4ccccc4)c4ccc(N(C=O)c5ccccc5)cc43)[C@H]2C)cc1	1.04 (inactive)
Cc1ccc(S[C@]2(C(=O)NCCCN(C)C)CC(=O)N(C(C)C)[C@@H]2c2ccc(CO)cc2I)cc1	-0.181 (inactive)
C=C(COC)C(=O)CC[C@H](OC(=O)c1cccnc1)c1ccccc1OCCO	0.708 (inactive)
CC(c1ccccc1)C(O)C1C=CC2C(=O)N(Cc3ccccc3)C(=O)C2N1n1cnnc1 (centres undefined)	0.171 (inactive)
CN1C(=O)C2C=CC(C(O)C(C)(C)C)N(Nc3ccccc3)C2C1=O (centres undefined)	0.914 (inactive)
CS(=O)(=O)CCOC(=O)C1=CC(c2ccc(CO)cc2)=CC(c2cccs2)N(Cc2cccc(OC(F)(F)F)c2)C=C1C(=O)OCCS(C)(=O)=O (centres undefined)	-0.0662 (inactive)
Cc1ccc([C@H]2C(C(=O)O)=C[C@@H](C(C)C)N2S(=O)(=O)c2ccc(C)cc2)cc1	-0.236 (inactive)
COC(=O)[C@@]1(Cc2ccc(OC)cc2)[C@H]2c3cc(C(=O)N(C)C)n(Cc4ccc(OC)c(OC)c4)c3C[C@H]2CN1C(=O)c1ccccc1	-0.327 (inactive)
CN1C(=O)C2C=CC(C(O)C=Cc3ccc([N+](=O)[O-])cc3)N(N3CCCCC3)C2C1=O (centres undefined)	0.693 (inactive)
C=CCOC(=O)[C@H]1[C@@H]2C(=O)O[C@@H](c3ccccc3)[C@@H](c3ccccc3)N2[C@@H](c2ccc(OCCOC(=O)[C@H]3C[C@H]4C(=O)N[C@@H](CCCC[N+](C)(C)C)C(=O)N4[C@H]3c3ccc(O)cc3)cc2)[C@]12C(=O)Nc1ccccc12	0.0338 (inactive)
[N-]=[N+]=Nc1ccccc1[C@@H]1OC(c2ccc(OCCCO)cc2)=N[C@]1(CCS(=O)(=O)c1ccccc1)C(=O)N1CCCCC1	-0.0281 (inactive)

From PubChem BioAssay
